Results on 53 compounds are retold here after PubChem BioAssay AID1030 (National Center for Advancing Translational Sciences (NCATS), 2008).

Where “and” joins values, the source holds several entries; their conditions need not be identical. Equal values may be shown once. Hit rate of the full screen: of about 220,000 compounds, about 16,000 (7.3%) were called active. About 25% were inconclusive and are not listed. Calls follow the shape of the dose curve; as a rule, active = well fitted inhibition curve with a large enough effect (not every such curve was filed as active); inconclusive = small, poorly fitted or top-dose-only effect, or another doubt; inactive = no such curve, though single readings can be large or run the other way. Shown is part of a subset that was picked to be rich in actives. Some compounds were tested as several samples or in several runs, with calls that do not always agree.
Potency is read from the fitted curve at half-maximal effect.

The target of the experiment is Aldehyde dehydrogenase 1A1 (Homo sapiens) (UniProt P00352). As to the kind of experiment: qHTS Assay for Inhibitors of Aldehyde Dehydrogenase 1 (ALDH1A1).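 As to activity, negative = inhibition: plate controls were no enzyme wells and a reference inhibitor.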 The note with it: Purified ALDH1A1, NADH fluorescence, propionaldehyde substrate; series mostly up to 75.3 µM; activity, negative = inhibition: at the top concentration.
Sequence of Aldehyde dehydrogenase 1A1 (Homo sapiens) (P00352 whole entry, looked up): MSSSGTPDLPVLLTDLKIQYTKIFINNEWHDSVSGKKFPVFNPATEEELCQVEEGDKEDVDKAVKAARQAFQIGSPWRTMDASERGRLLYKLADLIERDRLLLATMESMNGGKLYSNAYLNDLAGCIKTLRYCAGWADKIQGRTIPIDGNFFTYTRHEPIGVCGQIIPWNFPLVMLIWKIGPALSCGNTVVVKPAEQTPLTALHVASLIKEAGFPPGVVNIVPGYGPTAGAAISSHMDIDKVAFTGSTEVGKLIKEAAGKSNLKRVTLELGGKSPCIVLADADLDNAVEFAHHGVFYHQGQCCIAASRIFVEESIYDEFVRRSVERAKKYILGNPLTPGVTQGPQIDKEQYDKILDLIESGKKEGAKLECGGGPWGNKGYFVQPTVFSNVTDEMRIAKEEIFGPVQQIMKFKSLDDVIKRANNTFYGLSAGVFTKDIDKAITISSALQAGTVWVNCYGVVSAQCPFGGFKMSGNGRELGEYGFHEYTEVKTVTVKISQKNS
For the compound `COc1ccc(CCn2c(O)c(C=NCCCn3ccnc3)c(=O)[nH]c2=O)cc1OC`, the “activity, negative = inhibition” value was 6.68% (inactive).
On the same count and under the same terms, for `O=c1[nH]c(=O)n(Cc2ccccc2)c(O)c1/C=N/Nc1c(F)c(F)c(F)c(F)c1F` the value was -0.117% (inactive).
Same read-out and setting: under `CCN(CC)CCn1ncc2c(N)ncnc21` stands 1.51% [at 13.5 µM] (inactive); under `CCCCC#N`, 3.32% (inactive).
Same read-out and setting: for `CCC1(c2ccccc2)C(=O)NC(=O)N(C)C1=O` (stereo not drawn) the value was -2.03% (inactive); for `Nc1ccc(C(=O)N/N=C2/CN3CCC2CC3)cc1`, -2.99% (inactive).
For the compound `O=NO`, the Potency result was “inactive and 11.2 µM (active)”.
For `Cc1ccc2c(c1)=C/C(=C\c1c(O)[nH]c(=O)[nH]c1=O)C(=O)N=2`, the Potency was 1.58 µM (active).
For `CCC(C)C(=O)O[C@@H]1C[C@@]2(C)C(c3ccoc3)OC(=O)CC23OC2(C)O[C@@]14[C@@]1(C)C(CC(=O)OC)C5(C)CC1(O)C(O)(C5OC(=O)C1(C)OC1C)C(OC(C)=O)[C@@]34O2` (stereo partly drawn), the “activity, negative = inhibition” value was 2.69% (inactive).
Still for that read-out and setting: under `COc1ccccc1-n1c(O)c(C=NC2CC2)c(=O)[nH]c1=O` stands -2.25% (inactive).
On the same count and under the same terms, under `CNC(=S)N/N=C1\C2CN3CCN(C2)CC1(c1ccccc1)C3` stands -2.12% (inactive); under `CSC1=NP(=S)(SC)N(C)c2nc3n(c21)CCC3` (stereo not drawn), -5.63% (inactive).
As for `CC(=O)NBr`, the “activity, negative = inhibition” value was 5.46% (inactive).
Still for that read-out and setting: under `CCCCCCCCc1[se]c2ccccc2c1Br` stands -6.52% (inactive).
As to `COc1ccccc1N=Nc1c(O)[nH]c(=S)[nH]c1=O`, the “activity, negative = inhibition” value was -12% (inactive).
Same read-out and setting: for `CN1C2CC3CC1C(O3)C2O` (stereo not drawn) the value was -0.978% (inactive); for `CC(C)(O)/C=C\C(=O)[C@](C)(O)[C@H]1[C@H](O)C[C@]2(C)[C@@H]3CC=C4[C@@H](C=C(O)C(=O)C4(C)C)[C@]3(C)C(=O)C[C@@]12C`, 8.67% [at 13.5 µM] (inactive).
On the same count and under the same terms, under `CC1=CC(=O)C2=C(C)C[C@H](O)[C@H]3[C@H](C)C(=O)O[C@@H]3C12` (stereo partly drawn) stands -0.9% (inactive).
With `CC1=C(C(=O)Nc2ccccc2)SCCO1`, the “activity, negative = inhibition” value was -8.55% (inactive).
`COc1ccccc1-c1[se]c2ccccc2c1I`: the “activity, negative = inhibition” value was 7.96% (inactive).
With `CCOP(=O)(OCC)C(NC(=O)c1ccc(OC)cc1)C(Cl)(Cl)Cl` (stereo not drawn), the “activity, negative = inhibition” value is 2.96% (inactive).
As for `NC(=O)Nc1cccc(C(F)(F)F)c1`, the “activity, negative = inhibition” value is 9.13% (inactive).
Still for that read-out and setting: under `Cc1cccc2c(CCN)c[nH]c12` stands 1.85% (inactive).
As to `O=C(Nc1cccc(OC(=O)N2CCCCC2)c1)N1CCOCC1`, the “activity, negative = inhibition” value was 0.604% (inactive).
Regarding `NCCc1ccc(S(=O)(=O)F)cc1`, the “activity, negative = inhibition” value was 4.17% (inactive).
Regarding `COc1ccc(C2Oc3c(I)c(OC)cc(OC)c3CC2O)cc1OC` (stereo not drawn), the “activity, negative = inhibition” value was 9.99% (inactive).
As for `Cc1cccc2c3c(ccc12)C1=C(C(=O)C3=O)C(C)CO1` (stereo not drawn), the Potency was 17.8 µM (active).
In the case of `CC(=O)O[C@H]1CC[C@@]2(C)[C@@H](CC[C@H]3[C@H]2CC(=O)[C@]2(C)[C@@H]3C[C@@H](N3CC3)[C@H]2C(C)=O)C1`, the activity, negative = inhibition is 6.14% [at 13.5 µM] (inactive).
`Cc1ccc(N(C)C(=O)Oc2cccc3ccc(C)nc23)cc1`: the “activity, negative = inhibition” value was 6.33% (inactive).
In the case of `COc1ccc(C(=O)CC2C(=O)N(C)C(=O)N(C)C2=O)cc1`, the Potency was 17.8 µM (active).
For the compound `CN1[C@@H]2CC[C@H]1CC(OC(=O)c1cc(Cl)cc(Cl)c1)C2` (stereo partly drawn), the “activity, negative = inhibition” value is 4.67% (inactive).
Turning to `CC(C)(Cc1c[nH]c2ccc(Cl)cc12)NCCOc1ccccc1OCC1CC1`, the Potency result is “inactive”.
As to `N#Cc1ccc(Cn2cc(C(=O)c3ccco3)c3ccccc32)cc1`, the “activity, negative = inhibition” value was -2.02% (inactive).
On the same count and under the same terms, under `CCOP(=O)(OCC)C(NC(=O)c1ccc(C)cc1)C(Cl)(Cl)Cl` (stereo not drawn) stands 0.637% (inactive); under `Clc1ccc2nc3c(c(-c4ccccc4)c2c1)CNCC3`, 11.2% (inactive).
In the case of `O=C(c1cc(S(=O)(=O)N2CCOCC2)ccc1F)N1CCC2(CC1)OCCO2`, the “activity, negative = inhibition” value was -0.0979% (inactive).
Still for that read-out and setting: for `C[C@@]12CC[C@H](O)C[C@@H]1CC[C@@H]1[C@@H]2CC[C@@]2(C)[C@@H](C3=CC(=O)OC3)[C@H](O)C[C@]12O` the value was 23.8% [at 13.5 µM] (inactive).
On the same count and under the same terms, for `Cc1ncsc1CCCl` the value was -8% (inactive).
For `BrC1C(Br)C(Br)C(Br)C(Br)C1Br` (stereo not drawn), the Potency was 20 µM (active).
In the case of `O=C1NC(=O)N(c2ccccc2)C(=O)/C1=C/c1ccc([N+](=O)[O-])s1`, the Potency is 22.4 µM (active).
Consider `Cc1ccccc1N1C(=O)NC(=O)/C(=C\c2cc(C)n(C)c2C)C1=O`, for which the “activity, negative = inhibition” value is -4.17% (inactive).
Take `CC(C)N(CC#CCC1(O)c2ccccc2-c2ccccc21)C(C)C`: the “activity, negative = inhibition” value is 3.69% (inactive).
With `CC(C)c1ccc(O)c(CN2CCN(c3ccccc3)CC2)c1`, the Potency was 2 µM (active).
For the compound `c1ccc(CCCCN2CCC(c3ccccc3)CC2)cc1`, the Potency entry is “inactive”.
On the same count and under the same terms, under `CCCCC/C=C\C/C=C\C/C=C\C/C=C\CCCCCC(=O)NCCO` stands “inactive and 14.1 µM (active)”; under `CCCCC/C=C\C/C=C\C/C=C\C=C\[C@H](CCCC(=O)O)OO`, “inactive”.
In the case of `CCOc1ccc(CN(CCCl)CCCl)cc1C(=O)OC`, the “activity, negative = inhibition” value is -5.9% (inactive).
The same measure, in the same setting: for `O=C(Nc1cccc2ccccc12)N1CCC2(CC1)OCCO2` the value was -5.72% (inactive); for `N[C@H](Cc1o[nH]c(=O)c1Cl)C(=O)O`, 5.09% (inactive).
Take `Cc1cc(C=C2C(=O)NC(=O)NC2=O)c(C)n1-c1ccncc1`: the Potency is 14.1 µM (active).
As to `N#CCCCl`, the Potency entry was “inactive”.
In the case of `O=c1c2ccccc2nc(-c2ccc(Cl)cc2Cl)n1-c1ccncc1`, the “activity, negative = inhibition” value is -6.03% (inactive).
On the same count and under the same terms, under `COC1CC(OC2CC[C@@]3(C=O)C4CC[C@]5(C)C(C6=CC(=O)OC6)CC[C@@]5(O)C4CC[C@]3(O)C2)OC(C)C1O` (stereo partly drawn) stands 9.5% (inactive).
